Test systems include HCT-15 colon; HT29 colon; SNB-75 CNS; SNB-19 CNS; U251 CNS; PC-3 prostate; SK-MEL-5 melanoma; UACC-62 melanoma; LOX IMVI melanoma; SK-MEL-28 melanoma; SK-MEL-2 melanoma; EKVX NSCLC; SN12C renal; UO-31 renal; TK-10 renal; ACHN renal; CAKI-1 renal; A498 renal; CCRF-CEM leukemia; MOLT-4 leukemia.
Test in all cases: NCI-60 one-dose screen, 48 h (100 = growth as untreated, 0 = no growth, -100 = all killed)
Conditions in all cases: 10 µM unless noted

Compounds without any hit were thinned out: in the full panel of roughly 83,000, 20% have a hit.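 Values shown are percent growth following 48 h exposure of cells in 96-well plates to a single concentration of compound; below 10 was considered active.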 Values without a mark were called inactive. Activity calls are given as the source filed them.

For `CC(C)(C)c1cc(C=Nc2cccc(C(F)(F)F)c2)c(O)c(C(C)(C)C)c1`, the growth is 83.7% in the assay on HCT-15 colon; 81% with HT29 colon; 83.6% in the assay on SNB-75 CNS; 93.9% in the assay with SNB-19 CNS; 77.6% in the assay with U251 CNS; 80.2% in the assay on PC-3 prostate. Besides, the growth is 99.9% in the assay on SK-MEL-5 melanoma; 101% in the assay on UACC-62 melanoma; 101% with LOX IMVI melanoma; 107% with SK-MEL-28 melanoma; 102% in the assay on SK-MEL-2 melanoma; 107% in the assay on EKVX NSCLC. Also, the growth with SN12C renal is 98.8%; in the assay with UO-31 renal it was 80.7%; with TK-10 renal, 84.8%; in the assay on ACHN renal, 111%; in the assay with CAKI-1 renal, 90.4%; with A498 renal it was 108%. Moreover, the growth is 62.5% in the assay on CCRF-CEM leukemia and 85.3% in the assay on MOLT-4 leukemia.

Take `O=C1/C=C/[C@@H](O)[C@@H]2C[C@@H](O)C[C@H]2/C=C/CCC[C@H](CCOCc2ccccc2)O1`: the growth in the assay with HCT-15 colon is 8.84% (active); in the assay on HT29 colon, -23.2% (active); in the assay on SNB-75 CNS it was 33.2%; in the assay on SNB-19 CNS, 33.1%; in the assay with U251 CNS, 18.4%; with PC-3 prostate, 16.5%. In addition, the growth with SK-MEL-5 melanoma was -88.3% (active); in the assay on UACC-62 melanoma it was 6.3% (active); with LOX IMVI melanoma, -59.7% (active); with SK-MEL-28 melanoma, -2.95% (active); in the assay on SK-MEL-2 melanoma, -24.1% (active); in the assay on EKVX NSCLC it was 1.3% (active). For the same compound, the growth in the assay with SN12C renal is 10.6%; in the assay with UO-31 renal, 12.2%; with TK-10 renal, -17.6% (active); in the assay on ACHN renal, 5.36% (active); in the assay with CAKI-1 renal it was -28.2% (active); with A498 renal, -28.5% (active). In addition, the growth in the assay on CCRF-CEM leukemia is 27.5%; in the assay with MOLT-4 leukemia it was 7.56% (active).

For `CC1=CCC[C@@H]2C1(C)CC[C@H](C)[C@@]2(C)CC1=CC(=O)C(SC(C)(C)C)=CC1=O` (some centres not stated), the growth with HCT-15 colon is 86.4%; with HT29 colon, 77%; in the assay with SNB-75 CNS it was 77.4%; in the assay on SNB-19 CNS it was 94.5%; in the assay on U251 CNS it was 85%; in the assay on PC-3 prostate it was 56.1%. In addition, the growth with SK-MEL-5 melanoma is 78.4%; in the assay on UACC-62 melanoma, 67.1%; in the assay with LOX IMVI melanoma it was 74.6%; in the assay with SK-MEL-28 melanoma, 94.2%; in the assay with SK-MEL-2 melanoma, 97.3%; with EKVX NSCLC, 70.7%. Besides, the growth in the assay on SN12C renal is 86.8%; in the assay on UO-31 renal, 66.2%; in the assay on TK-10 renal, 98.8%; in the assay on ACHN renal, 77.5%; in the assay with CAKI-1 renal it was 78.4%; in the assay on A498 renal it was 88.6%. Further, the growth in the assay with CCRF-CEM leukemia is -23.5% (active); with MOLT-4 leukemia it was 36%.

On to `Oc1c(CN2CCCC2)cc(COCc2ccccc2)c2cccnc12`, for which the growth in the assay with HCT-15 colon is 11.3%; in the assay on HT29 colon, 74.4%; in the assay on SNB-75 CNS, 44.9%; with SNB-19 CNS, 25.5%; in the assay with U251 CNS, 1.08% (active); with PC-3 prostate, 24.9%. The growth in the assay on SK-MEL-5 melanoma is -11.1% (active); with UACC-62 melanoma, -19.9% (active); in the assay with LOX IMVI melanoma, 2.6% (active); with SK-MEL-28 melanoma, 31%; in the assay with SK-MEL-2 melanoma, 19.2%; in the assay with EKVX NSCLC, 31.7%. The growth is 27.9% with SN12C renal; -1.58% (active) in the assay on UO-31 renal; 10.7% in the assay with TK-10 renal; 10.5% in the assay on CAKI-1 renal; 19.3% in the assay with A498 renal; 6.37% (active) with CCRF-CEM leukemia. For the same compound, the growth in the assay with MOLT-4 leukemia is 9.79% (active).

For the compound `C#CCOc1cccc(-c2ncc3cc(NC(=O)CCl)ccc3n2)c1`, the growth was -29.6% (active) in the assay on HCT-15 colon; -67.6% (active) in the assay on HT29 colon; 24.4% with SNB-75 CNS; 2.89% (active) in the assay on SNB-19 CNS; -95.7% (active) in the assay with U251 CNS; 11.7% with PC-3 prostate. The growth was -65.2% (active) in the assay on SK-MEL-5 melanoma; -6.06% (active) in the assay on UACC-62 melanoma; -50.4% (active) with LOX IMVI melanoma; 53.9% in the assay with SK-MEL-28 melanoma; 22.7% in the assay on SK-MEL-2 melanoma; -1.1% (active) with EKVX NSCLC. The growth in the assay on SN12C renal was -42.5% (active); in the assay on UO-31 renal, 50.9%; in the assay on TK-10 renal it was 78.9%; in the assay with CAKI-1 renal, -27.3% (active); in the assay on A498 renal, 88.1%; in the assay with CCRF-CEM leukemia, -16.8% (active). Further, the growth in the assay on MOLT-4 leukemia was 0.493% (active).

On to `COc1cc2cc(NCc3ccc(OC(F)F)cc3)nc(C)c2cc1OC`, for which the growth in the assay on HCT-15 colon is 59.9%; with HT29 colon, 25.7%; in the assay on SNB-75 CNS it was 88.1%; in the assay on SNB-19 CNS, 66.2%; in the assay with U251 CNS it was 62.3%; in the assay on PC-3 prostate it was 64.5%. Further, the growth in the assay with SK-MEL-5 melanoma was 68.3%; with UACC-62 melanoma it was 47%; with LOX IMVI melanoma, 27.7%; in the assay with SK-MEL-28 melanoma, 72.7%; in the assay on SK-MEL-2 melanoma, 79.8%; with EKVX NSCLC, 75.6%. For the same compound, the growth was 62.6% in the assay with SN12C renal; 38.6% in the assay with UO-31 renal; 54.1% with TK-10 renal; 51.5% with CAKI-1 renal; 30.5% in the assay with A498 renal; 68.9% with CCRF-CEM leukemia. The growth with MOLT-4 leukemia is 63.3%.

With `N#Cc1c(-c2ccccc2)cc(-c2ccccc2)n(CCCC(=O)NO)c1=O`, the growth in the assay on HCT-15 colon was 19.1%; in the assay on HT29 colon, 20.9%; in the assay on SNB-75 CNS, -23.6% (active); in the assay on SNB-19 CNS it was 43.5%; in the assay on U251 CNS, 26.8%; with PC-3 prostate, 35.5%. The growth in the assay on SK-MEL-5 melanoma was -13.6% (active); with UACC-62 melanoma, 9.37% (active); in the assay with LOX IMVI melanoma it was 8.85% (active); in the assay with SK-MEL-28 melanoma, 33.4%; in the assay on SK-MEL-2 melanoma, 34.1%; with EKVX NSCLC, 27.1%. The growth was 25.8% in the assay with SN12C renal; -24.8% (active) in the assay on UO-31 renal; 34.3% with TK-10 renal; 8.48% (active) with ACHN renal; 10.6% with CAKI-1 renal; -6.11% (active) in the assay on A498 renal. For the same compound, the results for the growth with CCRF-CEM leukemia and in the assay on MOLT-4 leukemia were 10.9% and 14.1%, respectively.

For `O=C(/C=C/C12c3ccccc3C(c3ccccc31)C1C(=O)NC(=O)C12)c1ccccn1` (configuration not stated), the growth is -1.54% (active) in the assay with HCT-15 colon; 0.981% (active) with HT29 colon; 26.5% in the assay with SNB-75 CNS; 1.14% (active) in the assay with SNB-19 CNS; -28.9% (active) with U251 CNS; 16.3% in the assay on PC-3 prostate. In addition, the growth is 3.65% (active) with SK-MEL-5 melanoma; -48.4% (active) in the assay with UACC-62 melanoma; -60.5% (active) with LOX IMVI melanoma; -33.2% (active) in the assay with SK-MEL-28 melanoma; 7.36% (active) in the assay with SK-MEL-2 melanoma; 19.6% with EKVX NSCLC. In addition, the growth was 17.2% in the assay on SN12C renal; 6.89% (active) in the assay with UO-31 renal; 7.71% (active) in the assay on TK-10 renal; 1.3% (active) with ACHN renal; 16.9% in the assay with CAKI-1 renal; -3.11% (active) in the assay on A498 renal. The growth with CCRF-CEM leukemia is -16.1% (active); in the assay on MOLT-4 leukemia, -2.05% (active).

The record behind these values is PubChem BioAssay (NCI).
